Reference: the supplement of paper PMC3414501
Structures can show the parent of a compound that is named as a salt.

test system: S. cerevisiae BY4741 (wild-type), vegetative growth in YPD; assay: growth sensitivity score (doubling time z-score vs DMSO controls); higher = slower growth, strongly negative scores also mark growth inhibition (complete suppression), active = hit call of the paper; in the data active = 2 or more and inactive = the rest
In short: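 Yeast (Saccharomyces cerevisiae BY4741 and AD1-9) was grown in rich medium in microtiter plates from a starting OD600 of 0.065, with optical density read every 15 min over 24 hours. The growth sensitivity score was the difference between compound and solvent-only means, divided by the solvent-only standard deviation. Every experiment had eight solvent-only wells.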

**Q.** `O=C1c2c(O)cc(O)cc2OC(c2ccc(O)c(O)c2)C1O` (stereo not given) [Taxifolin] (stock concentration (mM, diluted 1:100): 10) was tested. Which growth sensitivity score did it give?
**A.** The growth sensitivity score was -0.85 (inactive).

**Q.** With `Nc1ccn([C@H]2CC[C@@H](CO)O2)c(=O)n1` [Zalcitabine] (stock concentration (mM, diluted 1:100): 10) as the molecule, how does the growth sensitivity score read?
**A.** Its growth sensitivity score is -1.35 (inactive).

**Q.** How did the growth sensitivity score turn out when `CCOc1cc(N)c(Cl)cc1C(=O)NCC1CN(Cc2ccc(F)cc2)CCO1` (stereo not given) [Mosapride citrate] (stock concentration (mM, diluted 1:100): 6.9) was run?
**A.** Its growth sensitivity score is 3.25 (active).

**Q.** Which growth sensitivity score does the source give for `CC1CCN(CCCC(=O)c2ccc(F)cc2)CC1` [Metylperon] (stock concentration (mM, diluted 1:100): 10) here?
**A.** The growth sensitivity score was 1.93 (inactive).

**Q.** `CO[C@H]1O[C@@H]2O[C@@]3(C)CC[C@H]4[C@H](C)CC[C@@H]([C@H]1C)[C@@]24OO3` [Artemether] (stock concentration (mM, diluted 1:100): 10) was tested. Which growth sensitivity score did it give?
**A.** Its growth sensitivity score is 17.6 (active).

**Q.** For `O=[N+]([O-])c1cccc2cn[nH]c12` [7-Nitroindazole] (stock concentration (mM, diluted 1:100): 10), which growth sensitivity score is on record?
**A.** The growth sensitivity score was 0.06 (inactive).

**Q.** How did the growth sensitivity score turn out when `O=c1ncc(F)c[nH]1` [5-Fluoro-2-Pyrimidone] (stock concentration (mM, diluted 1:100): 10) was run?
**A.** The growth sensitivity score was -2.08.

**Q.** For `CC(C)(C)NC(=O)[C@@H]1CN(Cc2cccnc2)CCN1C[C@@H](O)C[C@@H](Cc1ccccc1)C(=O)N[C@H]1c2ccccc2C[C@H]1O` [Indinavir sulphate] (stock concentration (mM, diluted 1:100): 8.6), which growth sensitivity score is on record?
**A.** The growth sensitivity score was 0 (inactive).

**Q.** With `OC[C@H]1O[C@@H](Oc2cc(O)cc(/C=C/c3ccc(O)cc3)c2)[C@H](O)[C@@H](O)[C@@H]1O` [Piceid] (stock concentration (mM, diluted 1:100): 10) as the molecule, how does the growth sensitivity score read?
**A.** Its growth sensitivity score is -0.24 (inactive).

**Q.** With `Cc1c(O)cccc1C(=O)N[C@@H](CSc1ccccc1)[C@H](O)CN1C[C@H]2CCCC[C@H]2C[C@H]1C(=O)NC(C)(C)C` [Nelfinavir mesylate] (stock concentration (mM, diluted 1:100): 8.6) as the molecule, how does the growth sensitivity score read?
**A.** Its growth sensitivity score is 0.56 (inactive).
